Source: PubChem BioAssay
GalR3 antag – antagonists of human GalR3; AID 651719; 360,000 compounds, 0.44% hits; inhibition, % at 3 µM; O60755; HEK293 GalR3-CNG cAMP membrane potential fluorescence; galR3 body fused to GalR1 C-terminus;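 active = inhibition above the screen-wide average plus 3 SD, cut at about 13% in these data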;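 also: forskolin and galanin both at EC90 stimulate the cells; cAMP rise reported by CNG channel membrane potential dye signal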
H9c2 protect – modulators protecting cardiomyocytes from myocardial damage; H9c2 cardiomyocytes, H2O2 injury protection, ATPLite, 2 h; protection from H2O2 cell death, % at 20 µM; 360,000 compounds, 0.63% hits; AID 588492;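 active = compounds giving at least 50% protection of heart cells from peroxide-induced death in the single-dose screen, raw or plate-pattern-corrected value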
Gli-Sufu block – blocks Gli-Sufu signaling in a luciferase reporter; inhibition, % at 5 µM; Sufu-KO-LIGHT fibroblasts, Gli luciferase reporter luminescence; 340,000 compounds, 0.74% hits; AID 588413;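 active = inhibition above about 55%, limit read from the data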
SMARCA2 act – activators of SMARCA2 function | AID 652017 | MG213 cells, MMTV-luciferase reporter, dexamethasone, overnight | activation, % at 9.1 µM | 370,000 compounds, 1% hits; in the data active = activation above about 7.8%
FXN GAA850 act – frataxin GAA850 promoter activation; HEK293 lucGAA850 FXN promoter luciferase reporter, 24 h; percent of 10 µM SAHA response; activation, % at 6 µM; 360,000 compounds, 0.56% hits; AID 540364;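 active = activation above the average of all compounds screened plus 3 SD, cutoff fixed separately per campaign, cut at about 7.5% in these data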
COUP-TFII inh – inhibitors of human COUP-TFII (NR2F2); P24468; inhibition, % at 8.6 µM; HEK293T NGFI-A luciferase reporter, luminescence; 370,000 compounds, 0.7% hits; AID 686940;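 active = inhibition above a per-plate cutoff, mean inhibition of test wells between control levels plus 3 SD, cut at about 38% in these data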;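 also: cells cotransfected with COUP-TFII expression vector driving the NGFI-A reporter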
Target sequence (P24468 whole entry, looked up): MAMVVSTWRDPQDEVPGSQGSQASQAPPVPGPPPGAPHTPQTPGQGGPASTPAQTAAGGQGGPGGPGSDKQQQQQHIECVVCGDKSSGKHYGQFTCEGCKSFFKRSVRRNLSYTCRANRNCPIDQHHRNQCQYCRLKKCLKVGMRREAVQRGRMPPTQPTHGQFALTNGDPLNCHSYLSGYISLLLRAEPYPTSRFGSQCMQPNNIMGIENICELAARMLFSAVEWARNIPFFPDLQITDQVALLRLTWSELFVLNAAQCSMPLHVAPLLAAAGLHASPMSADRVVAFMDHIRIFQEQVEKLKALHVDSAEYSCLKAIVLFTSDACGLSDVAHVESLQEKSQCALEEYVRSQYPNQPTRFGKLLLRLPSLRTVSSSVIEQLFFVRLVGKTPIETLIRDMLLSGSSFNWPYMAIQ
GalR3 antag conf – confirmation of human galanin receptor 3 antagonists. 1,600 compounds, 59% hits. shares compounds with GalR3 antag. inhibition, % at 3 µM. HEK293 GalR3 CNG cAMP biosensor, membrane potential fluorescence; galR3 fused to GalR1 carboxy tail; challenged with forskolin and galanin at EC90;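 active = inhibition above the primary screen's cutoff, the mean inhibition of all screened compounds plus 3 SD, cut at about 13% in these data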
CNG parental – parental cell agonism counter-screen for GalR3 antagonists; activation, % at 3 µM; AID 652268; 1,600 compounds, 10% hits; shares compounds with GalR3 antag; HEK293-CNG parental cells, cAMP membrane potential fluorescence; normalised: DMSO wells 0%, forskolin wells 100%; in the data active = activation above about 1.3%
Hits are given with their value; - = inactive; . = no result given. Sampled rows, rich in hits. Any-hit rate of the full collection: about 3.4%.

SMILES | GalR3 antag | H9c2 protect | Gli-Sufu block | SMARCA2 act | FXN GAA850 act | COUP-TFII inh | GalR3 antag conf | CNG parental
CC1CN(c2ccc(C(=O)c3ccccc3C(=O)O)cc2[N+](=O)[O-])CC(C)O1 (centres undefined) | 17.7 | - | - | - | - | - | - | -
CC(=O)c1ccc(N2CCN(c3ncc(C(F)(F)F)cc3Cl)CC2)cc1 | - | - | - | - | - | - | . | .
O=C(Nc1ccc(OC(F)F)cc1)c1ncc(Cl)c(Cl)c1Cl | - | - | - | - | - | - | . | .
CCCc1ccc(Oc2cc(C)nc(N3CCOCC3)n2)cc1 | 14.9 | - | - | - | - | - | - | -
CN(C)S(=O)(=O)c1ccc(/C(O)=C2/C(=O)C(=O)N(CCN3CCCCC3)C2c2cccnc2)cc1 (centres undefined) | - | - | - | - | - | - | . | .
COC(=O)CC1c2ccccc2S(=O)(=O)N1Cc1ccccc1 (centres undefined) | - | - | - | - | - | - | . | .
Cc1ccc(S(=O)(=O)N2CCOCC2)cc1NC(=O)COC(=O)c1ccc(Br)o1 | - | - | - | - | - | - | . | .
COc1ccc2[nH]c(O)c(N=NC(=N)N)c2c1 | 14.3 | - | - | - | - | - | - | -
C/C(=N\NC(=O)C(=O)N/N=C(\C)c1cccc(O)c1)c1cccc(O)c1 | - | - | - | - | - | - | . | .
O=C(NCc1ccccc1)C(=O)NCC(c1ccco1)N1CCN(c2ccccc2F)CC1 (centres undefined) | - | - | - | - | - | - | . | .
COc1ccc(S(=O)(=O)N2CCCC(C(=O)N3CCOCC3)C2)cc1Cl (centres undefined) | - | - | - | - | - | - | . | .
CC(=O)c1ccc(S(=O)(=O)N2CCN(C(C)=O)CC2)cc1 | 16.4 | - | - | - | - | - | - | -
CCSc1nnc(N2C(=O)C(O)=C(C(=O)c3ccco3)C2c2cccc(OC)c2)s1 (centres undefined) | 14.0 | - | - | - | - | - | - | -
O=C1C(CN2CCCC2)CCCC1CN1CCCC1 (centres undefined) | 15.1 | - | - | - | - | - | - | -
Cc1cccc2c(=O)n3c(cc12)-c1[nH]c2ccccc2c1CC3 | - | - | - | - | - | - | . | .
CCOC(=O)N1CCC2(CC1)C(C#N)=C(N)Oc1n[nH]c(C)c12 | - | - | - | - | - | - | . | .
COCCOC1CCN(C(=O)c2cc(COc3ccc(F)cc3F)on2)CC1 | - | - | - | - | - | - | . | .
Cc1ccccc1OCc1n(CC(=O)OC2CC(C)CCC2C(C)C)c2ccccc2[n+]1C (centres undefined) | - | - | - | - | - | - | . | .
COc1cc(NC(=O)COc2cccc(C)c2C)ccc1NC(=O)c1ccco1 | 13.8 | - | - | - | - | - | - | -
Cn1c(=O)c2c([nH]c(OCc3ccc(Cl)cc3Cl)[n+]2Cc2ccc(F)cc2)n(C)c1=O | - | - | - | - | - | - | . | .
CC(=O)N/C(=C\c1ccccc1)C(=O)OCc1ccc(F)cc1 | - | - | - | - | - | - | . | .
Cc1cc(=O)oc2cc(OCC3CC(c4ccc(Cl)cc4)=NO3)ccc12 (centres undefined) | - | - | - | - | - | - | . | .
O=C(CSc1nnc(-c2cnccn2)n1-c1ccccc1)c1ccccc1Br | . | . | . | - | . | - | . | .
Cc1ccccc1-c1cc(C(=O)O)nn1CC1CC(c2cccc([N+](=O)[O-])c2)=NO1 (centres undefined) | 18 | - | - | - | - | - | - | -
Nc1c(Cl)cc(-c2csc(NC(CO)c3nc4ccccc4n3CCOCCO)n2)cc1Cl (centres undefined) | 64 | - | - | - | - | - | - | -
SMILES | GalR3 antag | H9c2 protect | Gli-Sufu block | SMARCA2 act | FXN GAA850 act | COUP-TFII inh | GalR3 antag conf | CNG parental
Cc1cc(/C=N/n2c(COc3ccccc3)nc3ccccc3c2=O)c(O)c([N+](=O)[O-])c1 | 31.2 | - | - | - | - | - | 43.7 | -
O=C(OC1CCOC1=O)c1cc(Cl)ccc1[N+](=O)[O-] (centres undefined) | - | - | - | - | - | - | . | .
CN(C)c1ccc(/C=N/NC(=O)CN(c2ccccc2Cl)S(C)(=O)=O)cc1Br | 14.2 | - | - | - | - | - | 18.4 | -
CN(CCO)c1cc(Sc2nc3ccccc3s2)c2nonc2c1[N+](=O)[O-] | 28 | - | - | - | - | - | 51 | -
CC(C)CCNC(=O)CN1N=C(c2ccc(Cl)cc2)CCC1=O | - | - | - | - | - | - | . | .
COc1ccc(Cl)cc1CN1CCOCC1 | 13 | - | - | - | - | - | - | -
COc1ccc2oc(C(=O)OCC(=O)N3C(C)CCCC3C)c(C)c2c1 (centres undefined) | - | - | - | - | - | - | . | .
Nc1cnn(C2OC(CO)C(O)C2O)c(=O)n1 (centres undefined) | 21.2 | - | - | - | - | - | - | -
COc1ccccc1OCc1ccc(C(=O)OCC2CCCO2)o1 (centres undefined) | 14.6 | - | - | - | - | - | - | -
CC(C(=O)Nc1ccc(C#N)cc1)N1CCN(C(=O)C2CC2)CC1 (centres undefined) | - | - | - | - | - | - | . | .
Cc1cc(N2CCN(C)CC2)nc2ccc(NC(=O)CCC(=O)N3CCN(c4ccc([N+](=O)[O-])cc4)CC3)cc12 | - | - | - | - | - | - | . | .
C=CCOc1c(Br)cc(/C=N/NC(N)=O)cc1OC | 13 | - | - | - | - | - | - | -
CCOC(=O)c1cnc(-n2nc(C)cc2C)nc1NC | - | - | - | - | - | - | . | .
C[C@@H]1CN([C@H](C)CO)C(=O)c2c(c3ccccc3n2C)-c2ccccc2CO[C@@H]1CN(C)C(=O)Nc1ccc2c(c1)OCO2 | - | - | . | - | - | - | . | .
O=C(/C=C/c1cn(-c2ccccc2)nc1-c1cccnc1)N1CCCC1 | - | - | - | - | - | - | . | .
CCCC(=O)N1CCC[C@]2(CC[C@@H](CCC(=O)N(CC)CC)O2)C1 | . | . | . | - | . | - | . | .
CCNC(=O)NC(=O)C(C)OC(=O)[C@H](C)NS(=O)(=O)c1c(C)c(C)cc(C)c1C (some centres undefined) | 39 | - | - | - | - | - | - | -
COc1ccc2oc(C(=O)OCC(=O)N(C)C3CCS(=O)(=O)C3)c(C)c2c1 (centres undefined) | - | - | - | - | - | - | . | .
CNC(=O)[C@H]1O[C@@H](n2cnc3c(NCc4cccc(I)c4)nc(Cl)nc32)[C@H](O)[C@@H]1O | 51.4 | - | - | - | - | - | 52.5 | -
O=C1CCCN2N=C(SCC(=O)Nc3cccc(Cl)c3)SC2=N1 | - | - | . | - | - | - | . | .
